Assay results reported in the supplement of paper PMC3545927.
The list shows a part of the results. How many sequences the whole screen found active is unknown.

Biological target: furin, P09958
Assay: furin cleavage Z-score vs untreated control; higher = more cleavage, active = 3.5 or more, inactive = 1 or less, 8 variable residues between constant flanks
Procedure: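 Multiplexed peptide-cDNA fusion cleavage assay. 8-mer variable peptides flanked by constant Cys-Ala (N-term) and Ala-Gly-Asn-Ala-Ser-Ala-Ser-Ala (C-term) and conjugated to a cDNA oligonucleotide were bead-immobilised via the N-terminus. They were treated with purified furin at a 1:10 enzyme:substrate ratio in 50 mM HEPES pH 7.5, 1 mM CaCl2, 100 mM NaCl for 7.5, 15 or 30 min. Released cDNA was counted by next-generation sequencing, and log counts versus no-furin controls were lowess-adjusted and converted to robust Z-scores.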

furin, P09958, sequence (P09958 whole entry): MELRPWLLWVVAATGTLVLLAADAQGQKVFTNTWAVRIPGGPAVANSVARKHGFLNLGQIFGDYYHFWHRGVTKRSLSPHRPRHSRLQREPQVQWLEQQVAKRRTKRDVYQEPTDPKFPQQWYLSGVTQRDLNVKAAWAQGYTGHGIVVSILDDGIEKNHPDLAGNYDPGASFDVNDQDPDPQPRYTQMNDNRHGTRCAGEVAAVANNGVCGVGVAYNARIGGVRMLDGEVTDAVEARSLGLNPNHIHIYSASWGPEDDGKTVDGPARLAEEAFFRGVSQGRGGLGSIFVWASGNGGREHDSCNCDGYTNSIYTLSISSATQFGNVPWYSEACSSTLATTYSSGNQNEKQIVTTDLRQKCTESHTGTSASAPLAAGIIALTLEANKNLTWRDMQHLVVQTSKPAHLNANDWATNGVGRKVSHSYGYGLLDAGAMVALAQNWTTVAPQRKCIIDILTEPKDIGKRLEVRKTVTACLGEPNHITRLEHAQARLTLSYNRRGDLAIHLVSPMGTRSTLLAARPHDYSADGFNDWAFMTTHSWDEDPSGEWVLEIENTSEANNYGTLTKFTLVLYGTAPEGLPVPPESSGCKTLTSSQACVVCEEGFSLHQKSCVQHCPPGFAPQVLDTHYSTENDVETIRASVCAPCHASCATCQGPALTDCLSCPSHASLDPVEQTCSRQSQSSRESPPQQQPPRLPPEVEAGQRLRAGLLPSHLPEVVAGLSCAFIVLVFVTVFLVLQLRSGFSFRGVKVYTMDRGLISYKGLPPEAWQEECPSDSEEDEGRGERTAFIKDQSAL

Row | Sequence | furin cleavage Z-score (7.5 min) | furin cleavage Z-score (15 min) | furin cleavage Z-score (30 min)
1 | CALSTGCVVIAGNASASA [HC998] | -0.865 (inactive) | -1.26 (inactive) | 1.11
2 | CAAAGLQDCTAGNASASA [HC1523] | -0.616 (inactive) | -1.19 (inactive) | -0.342 (inactive)
3 | CASTHCSAHLAGNASASA [HC2515] | 0.673 (inactive) | 1.32 | -0.709 (inactive)
4 | CAASSREIRQAGNASASA [FS-1446] | 0.448 (inactive) | 1.14 | 0.453 (inactive)
5 | CAAVCTRGVAAGNASASA [HC752] | 0.499 (inactive) | 0.0628 (inactive) | 1.04
6 | CARSYRIVRTAGNASASA [FS-1934] | 5.65 (active) | 7.17 (active) | 7.79 (active)
7 | CALARRQRRHAGNASASA [FS-266] | 7.59 (active) | 7.8 (active) | 6.43 (active)
8 | CAASSRWRRHAGNASASA [FS-117] | 6.7 (active) | 5.67 (active) | 5.46 (active)
9 | CASNSLLRHHAGNASASA [HC1384] | 0.356 (inactive) | -0.0116 (inactive) | 0.517 (inactive)
10 | CASASRNRRHAGNASASA [FS-1276] | 12.5 (active) | 11.1 (active) | 8.5 (active)
11 | CARSYRDSGIAGNASASA [FS-2463] | 0.464 (inactive) | 1.76 | -0.62 (inactive)
12 | CANIRTGVRTAGNASASA [HC799] | -0.448 (inactive) | -0.243 (inactive) | -0.393 (inactive)
13 | CAREMRALACAGNASASA [FS-2917] | 0.375 (inactive) | -0.261 (inactive) | 0.24 (inactive)
14 | CATTYCSGSWAGNASASA [HC1869] | -2.31 (inactive) | -0.739 (inactive) | -0.526 (inactive)
15 | CAGAVYTFYGAGNASASA [HC553] | -0.781 (inactive) | -1.17 (inactive) | -0.823 (inactive)
16 | CADYEVVTSTAGNASASA [HC2289] | 0.403 (inactive) | 0.654 (inactive) | 0.0996 (inactive)
17 | CAFTFSPRRHAGNASASA [HC306] | -1.3 (inactive) | -0.113 (inactive) | -0.24 (inactive)
18 | CARSHRDTATAGNASASA [FS-1791] | 0.447 (inactive) | 1.01 | -0.325 (inactive)
19 | CASSKRAEAPAGNASASA [FS-2852] | -1.06 (inactive) | -1.45 (inactive) | 0.412 (inactive)
20 | CASSKRNRRHAGNASASA [FS-1418] | 10.5 (active) | 12 (active) | 10.1 (active)
21 | CARCYRSCETAGNASASA [FS-1688] | -1.32 (inactive) | 0.463 (inactive) | -0.398 (inactive)
22 | CAAEEDEREIAGNASASA [HC1291] | -0.251 (inactive) | -1.7 (inactive) | -0.863 (inactive)
23 | CASHARPRWIAGNASASA [HC1653] | 0.938 (inactive) | 1.44 | 0.423 (inactive)
24 | CARSHRSCRTAGNASASA [FS-1792] | 0.788 (inactive) | 2.22 | 3.59 (active)

Row | Sequence | furin cleavage Z-score (7.5 min) | furin cleavage Z-score (15 min) | furin cleavage Z-score (30 min)
25 | CARSHRMRRHAGNASASA [FS-1272] | 12.9 (active) | 13.7 (active) | 9.81 (active)
26 | CASARRGREIAGNASASA [HC662] | 7.44 (active) | 8.55 (active) | 8.19 (active)
27 | CAYLTRDPTTAGNASASA [HC1562] | -1.51 (inactive) | -0.691 (inactive) | -1.7 (inactive)
28 | CADWEVVTSTAGNASASA [HC2288] | -1.03 (inactive) | -0.418 (inactive) | -0.194 (inactive)
29 | CAKANLLSVEAGNASASA [HC1410] | -0.514 (inactive) | -0.264 (inactive) | -1.3 (inactive)
30 | CASCPCSAHLAGNASASA [HC2500] | 0.854 (inactive) | -0.381 (inactive) | 0.717 (inactive)
31 | CAVCCCSMSYAGNASASA [HC2020] | 0.181 (inactive) | 1.69 | 1.02
32 | CATCMSADLEAGNASASA [HC984] | 0.644 (inactive) | 0.775 (inactive) | 1.54
33 | CAGFADLMGYAGNASASA [HC225] | -1.18 (inactive) | -0.646 (inactive) | -1.14 (inactive)
34 | CASPRGSRPSAGNASASA [HC210] | 0.189 (inactive) | 0.149 (inactive) | -0.107 (inactive)
35 | CAMSMRVRRHAGNASASA [FS-945] | 10 (active) | 10.3 (active) | 7.98 (active)
36 | CASPNRSRRHAGNASASA [FS-300] | 9.77 (active) | 10.7 (active) | 7.23 (active)
37 | CAGSVTVPHPAGNASASA [HC837] | 0.881 (inactive) | 0.63 (inactive) | 0.486 (inactive)
38 | CAVVLLFLLLAGNASASA [HC520] | -0.794 (inactive) | -0.656 (inactive) | -1.88 (inactive)
39 | CALDVSVIPTAGNASASA [HC871] | -2.6 (inactive) | -1.18 (inactive) | -0.758 (inactive)
40 | CADPTFTIETAGNASASA [HC894] | -0.863 (inactive) | -0.464 (inactive) | -0.935 (inactive)
41 | CATTPCSGIWAGNASASA [HC1904] | -0.536 (inactive) | 0.611 (inactive) | -1.36 (inactive)
42 | CAPSCRYRRLAGNASASA [FS-1054] | 4.67 (active) | 7.06 (active) | 7.38 (active)
43 | CALWGRTRRLAGNASASA [FS-60] | 1.66 | 4.15 (active) | 3.16
44 | CAVTQLLRRLAGNASASA [HC1137] | 0.0354 (inactive) | -1.42 (inactive) | -1.96 (inactive)
45 | CAPSRRQQRAAGNASASA [FS-1554] | 9.53 (active) | 8.72 (active) | 7.58 (active)
46 | CAPSRRTRRLAGNASASA [FS-1555] | 7.98 (active) | 11.7 (active) | 8.56 (active)
47 | CAPTPLLYRLAGNASASA [HC971] | -0.296 (inactive) | 0.704 (inactive) | 0.366 (inactive)
